The supplement of paper PMC4840960

How the values were obtained:
[1] = test system: E18 rat cortical neuron-glia co-culture; test: fiber score / MBP score (myelination specific beyond OL differentiation) (ratio); higher = more myelination-specific MBP alignment; details: treatment time: 8 days (DIV5-DIV13)
How it was run: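 Library compounds were applied at 1 or 5 µM in myelination medium, DIV5 to DIV13, to primary E18 rat cortical co-cultures grown at 20,000 cells/well in 96-well plates. After 4 % paraformaldehyde fixation and MBP/Olig2/DAPI immunostaining, four 10X fields per well in duplicate wells were scored. Each value is continuous MBP fiber length per Olig2+ nucleus divided by thresholded MBP area × intensity per Olig2+ nucleus.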

[2] = test system: E18 rat cortical neuron-glia co-culture; test: myelination (MBP fiber length per Olig2+ nucleus), % of 1 µM DAPT response (DMSO = 0) (% of DAPT); higher = more myelination, active = 50 or more; details: treatment time: 8 days (DIV5-DIV13)
How it was run: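 Library compounds at 1 or 5 µM in myelination medium were applied from DIV5 to DIV13 to papain-dissociated E18 rat cortical co-cultures seeded at 20,000 cells/well on poly-d-lysine/laminin 96-well plates. Fixed cells (4 % paraformaldehyde) were immunostained for MBP and Olig2 with DAPI, and four 10X fields were analysed in each duplicate well. Continuous straight MBP fiber length per Olig2+ nucleus was set to 0 for 0.1 % DMSO and to 100 for a 1 µM positive control.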

**Q.** For `CCC(=O)O[C@@H]1CC(=O)O[C@H](C)C/C=C/C=C/[C@H](O)[C@H](C)C[C@H](CC=O)[C@H](O[C@@H]2O[C@H](C)[C@@H](O[C@H]3C[C@@](C)(O)[C@@H](OC(=O)CC)[C@H](C)O3)[C@H](N(C)C)[C@H]2O)[C@H]1OC` [Midecamycin], which “fiber score / MBP score” value ([1]; 1 µM) is on record?
**A.** 0.757

**Q.** And the “fiber score / MBP score” value ([1]; 5 µM)?
**A.** 1.13

**Q.** What about the myelination ([2]; 1 µM) of the same compound?
**A.** -9.01 (inactive)

**Q.** What about the myelination ([2]; 5 µM) of the same compound?
**A.** 1.11 (inactive)

**Q.** With `CC(COc1ccccc1)N(CCCl)Cc1ccccc1` (configuration not stated) [Phenoxybenzamine] as the compound, how does the “fiber score / MBP score” value ([1]; 1 µM) read?
**A.** 0.774

**Q.** And the “fiber score / MBP score” value ([1]; 5 µM)?
**A.** 0.918

**Q.** What about the myelination ([2]; 1 µM) of the same compound?
**A.** -14.4 (inactive)

**Q.** What about the myelination ([2]; 5 µM) of the same compound?
**A.** 0.385 (inactive)

**Q.** What does the source list for `CN(C)c1ccc(O)c2c1C[C@H]1C[C@H]3[C@H](N(C)C)C(O)=C(C(N)=O)C(=O)[C@@]3(O)C(O)=C1C2=O` [Minocycline]?
**A.** fiber score / MBP score ([1]; 1 µM): 0.788; fiber score / MBP score ([1]; 5 µM): 0.583; myelination ([2]; 1 µM): -6.54 (inactive); myelination ([2]; 5 µM): -5.86 (inactive)

**Q.** How did the “fiber score / MBP score” value ([1]; 1 µM) turn out when `CC(C)OC(=O)CCC/C=C\C[C@@H]1[C@@H](CC[C@@H](O)CCc2ccccc2)[C@H](O)C[C@@H]1O` [Latanoprost] was run?
**A.** 0.955

**Q.** And the “fiber score / MBP score” value ([1]; 5 µM)?
**A.** 0.853

**Q.** And the myelination ([2]; 1 µM)?
**A.** -8.13 (inactive)

**Q.** What about the myelination ([2]; 5 µM) of the same compound?
**A.** -8.74 (inactive)

**Q.** What does the source list for `CS(=O)(=O)OCCCCOS(C)(=O)=O` [Busulfan]?
**A.** fiber score / MBP score ([1]; 1 µM): 0.646; fiber score / MBP score ([1]; 5 µM): 1.46; myelination ([2]; 1 µM): -6.35 (inactive); myelination ([2]; 5 µM): 46.7 (inactive)

**Q.** `Cc1occc(=O)c1O` [Maltol] was tested. Which “fiber score / MBP score” value ([1]; 1 µM) did it give?
**A.** 0.739

**Q.** And the “fiber score / MBP score” value ([1]; 5 µM)?
**A.** 0.672

**Q.** And the myelination ([2]; 1 µM)?
**A.** -10.1 (inactive)

**Q.** What about the myelination ([2]; 5 µM) of the same compound?
**A.** -13.4 (inactive)

**Q.** With `Cc1noc(NS(=O)(=O)c2ccc(N)cc2)c1C` [Sulfisoxazole] as the compound, how does the “fiber score / MBP score” value ([1]; 1 µM) read?
**A.** 0.958

**Q.** And the “fiber score / MBP score” value ([1]; 5 µM)?
**A.** 0.834

**Q.** What about the myelination ([2]; 1 µM) of the same compound?
**A.** -3.97 (inactive)

**Q.** And the myelination ([2]; 5 µM)?
**A.** -6.9 (inactive)

**Q.** Which results are given for `Cc1cn([C@H]2C[C@H](N=[N+]=[N-])[C@@H](CO)O2)c(=O)[nH]c1=O` [Zidovudine]?
**A.** fiber score / MBP score ([1]; 1 µM): 0.929; fiber score / MBP score ([1]; 5 µM): 0.666; myelination ([2]; 1 µM): 11.9 (inactive); myelination ([2]; 5 µM): -21.5 (inactive)
